Experimental data: the supplement of paper PMC6411743
± gives the standard deviation of the averaged measurements. The full data set covers some 5,400 targets. This sample favours those with the largest changes.

Compound: Nc1nc2c(ncn2[C@@H]2O[C@H](COP(=O)(O)OP(=O)(O)OP(=O)(O)O)[C@@H](O)[C@H]2O)c(=O)[nH]1 [guanosine triphosphate]
Test: NP40-soluble protein abundance relative to vehicle (solubility fold change) (ratio); higher = more soluble protein in presence of GTP
Protocol: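 Solubility proteome profiling in Jurkat crude lysate. Lysate was treated with Mg-GTP (0.1-10 mM) for 10 min at room temperature and 3 min at 37 °C, then solubilised with 0.8% NP40 and benzonase, followed by ultracentrifugation. Proteins were quantified by TMT10 LC-MS/MS; the value is the NP40-soluble abundance relative to the NP40-processed vehicle, from 3 independent experiments.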

## NOP58 (UniProt Q9Y2X3)
Chain of UniProt Q9Y2X3 (Q9Y2X3 whole entry): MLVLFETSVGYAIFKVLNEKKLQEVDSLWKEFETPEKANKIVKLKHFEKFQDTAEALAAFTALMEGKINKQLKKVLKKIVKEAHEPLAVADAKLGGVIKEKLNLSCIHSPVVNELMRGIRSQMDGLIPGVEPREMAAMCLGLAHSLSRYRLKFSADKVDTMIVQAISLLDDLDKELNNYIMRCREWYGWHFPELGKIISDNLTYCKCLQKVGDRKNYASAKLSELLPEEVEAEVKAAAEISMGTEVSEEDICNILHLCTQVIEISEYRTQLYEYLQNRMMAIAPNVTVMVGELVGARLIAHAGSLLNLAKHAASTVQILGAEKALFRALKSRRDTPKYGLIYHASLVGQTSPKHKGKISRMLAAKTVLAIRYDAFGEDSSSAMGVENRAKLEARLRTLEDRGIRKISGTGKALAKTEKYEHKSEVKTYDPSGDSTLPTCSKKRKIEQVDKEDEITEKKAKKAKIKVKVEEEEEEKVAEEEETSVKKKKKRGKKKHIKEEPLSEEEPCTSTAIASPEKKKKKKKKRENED
concentration: 0.1mM
  NP40-soluble protein abundance: 1.01 ± 0.049
concentration: 0.5mM
  NP40-soluble protein abundance: 1.02 ± 0.019
concentration: 1mM
  NP40-soluble protein abundance: 1.07 ± 0.075
concentration: 2mM
  NP40-soluble protein abundance: 1.19 ± 0.044
concentration: 4mM
  NP40-soluble protein abundance: 1.4 ± 0.066
concentration: 6mM
  NP40-soluble protein abundance: 1.58 ± 0.13
concentration: 8mM
  NP40-soluble protein abundance: 1.77 ± 0.11
concentration: 10mM
  NP40-soluble protein abundance: 2.07 ± 0.16

## UniProt Q9NVI7-2
concentration: 0.1mM
  NP40-soluble protein abundance: 1.07 ± 0.062
concentration: 0.5mM
  NP40-soluble protein abundance: 1.16 ± 0.085
concentration: 1mM
  NP40-soluble protein abundance: 1.34 ± 0.083
concentration: 2mM
  NP40-soluble protein abundance: 1.56 ± 0.18
concentration: 4mM
  NP40-soluble protein abundance: 1.79 ± 0.32
concentration: 6mM
  NP40-soluble protein abundance: 1.9 ± 0.29
concentration: 8mM
  NP40-soluble protein abundance: 2.04 ± 0.29
concentration: 10mM
  NP40-soluble protein abundance: 2.11 ± 0.29

## SMARCD1 (UniProt Q96GM5)
Chain of UniProt Q96GM5 (Q96GM5 whole entry): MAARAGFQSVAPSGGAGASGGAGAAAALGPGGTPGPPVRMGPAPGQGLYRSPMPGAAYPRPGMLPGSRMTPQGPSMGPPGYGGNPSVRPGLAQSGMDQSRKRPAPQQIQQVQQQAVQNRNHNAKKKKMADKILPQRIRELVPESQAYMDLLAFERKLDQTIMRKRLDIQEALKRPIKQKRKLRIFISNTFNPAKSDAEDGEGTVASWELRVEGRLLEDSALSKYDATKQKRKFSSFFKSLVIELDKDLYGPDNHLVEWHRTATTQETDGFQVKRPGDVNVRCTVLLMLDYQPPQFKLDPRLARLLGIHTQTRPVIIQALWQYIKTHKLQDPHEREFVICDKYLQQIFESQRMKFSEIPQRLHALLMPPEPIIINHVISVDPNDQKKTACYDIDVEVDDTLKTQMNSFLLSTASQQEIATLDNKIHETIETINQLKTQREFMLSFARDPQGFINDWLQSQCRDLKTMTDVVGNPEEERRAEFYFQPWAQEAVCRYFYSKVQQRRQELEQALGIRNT
concentration: 0.1mM
  NP40-soluble protein abundance: 1.06 ± 0.036
concentration: 0.5mM
  NP40-soluble protein abundance: 1.11 ± 0.065
concentration: 1mM
  NP40-soluble protein abundance: 1.09 ± 0.089
concentration: 2mM
  NP40-soluble protein abundance: 1.18 ± 0.16
concentration: 4mM
  NP40-soluble protein abundance: 1.18 ± 0.17
concentration: 6mM
  NP40-soluble protein abundance: 1.18 ± 0.19
concentration: 8mM
  NP40-soluble protein abundance: 1.15 ± 0.18
concentration: 10mM
  NP40-soluble protein abundance: 1.16 ± 0.17

## DNAJB11 (UniProt Q9UBS4)
Chain of UniProt Q9UBS4 (Q9UBS4 whole entry): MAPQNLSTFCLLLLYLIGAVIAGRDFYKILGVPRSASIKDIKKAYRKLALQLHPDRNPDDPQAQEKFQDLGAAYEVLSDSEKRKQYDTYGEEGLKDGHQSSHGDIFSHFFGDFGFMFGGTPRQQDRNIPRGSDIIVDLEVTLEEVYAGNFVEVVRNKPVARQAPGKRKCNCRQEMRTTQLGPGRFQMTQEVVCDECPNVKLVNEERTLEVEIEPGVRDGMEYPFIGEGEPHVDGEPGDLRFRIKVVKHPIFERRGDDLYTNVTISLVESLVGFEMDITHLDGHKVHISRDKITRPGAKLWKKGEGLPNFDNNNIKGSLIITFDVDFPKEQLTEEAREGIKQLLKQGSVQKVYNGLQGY
concentration: 0.1mM
  NP40-soluble protein abundance: 1.01 ± 0.027
concentration: 0.5mM
  NP40-soluble protein abundance: 1.02 ± 0.048
concentration: 1mM
  NP40-soluble protein abundance: 1.03 ± 0.059
concentration: 2mM
  NP40-soluble protein abundance: 1 ± 0.048
concentration: 4mM
  NP40-soluble protein abundance: 1.01 ± 0.051
concentration: 6mM
  NP40-soluble protein abundance: 1.02 ± 0.046
concentration: 8mM
  NP40-soluble protein abundance: 1.005 ± 0.0044
concentration: 10mM
  NP40-soluble protein abundance: 0.982 ± 0.029

## UniProt Q9UJ83|Q9UJ83-2|Q9UJ83-3
Chain of UniProt Q9UJ83 (Q9UJ83 whole entry): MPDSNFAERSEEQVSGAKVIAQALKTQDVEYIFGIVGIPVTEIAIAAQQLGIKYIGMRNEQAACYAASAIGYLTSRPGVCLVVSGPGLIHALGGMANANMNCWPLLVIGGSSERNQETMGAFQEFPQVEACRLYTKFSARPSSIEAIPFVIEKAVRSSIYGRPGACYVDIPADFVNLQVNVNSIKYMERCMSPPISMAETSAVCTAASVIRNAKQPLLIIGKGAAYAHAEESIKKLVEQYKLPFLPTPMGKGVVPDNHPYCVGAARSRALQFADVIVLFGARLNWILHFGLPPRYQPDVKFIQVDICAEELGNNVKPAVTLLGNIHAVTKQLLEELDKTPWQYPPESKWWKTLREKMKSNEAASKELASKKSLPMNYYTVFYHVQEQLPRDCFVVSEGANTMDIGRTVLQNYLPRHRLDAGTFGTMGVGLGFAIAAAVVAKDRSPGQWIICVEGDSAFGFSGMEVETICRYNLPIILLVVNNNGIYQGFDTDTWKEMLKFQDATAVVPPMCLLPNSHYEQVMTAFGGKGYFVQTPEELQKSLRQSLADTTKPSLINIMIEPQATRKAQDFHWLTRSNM
concentration: 0.1mM
  NP40-soluble protein abundance: 1.067 ± 0.0066
concentration: 0.5mM
  NP40-soluble protein abundance: 1.03 ± 0.11
concentration: 1mM
  NP40-soluble protein abundance: 0.98 ± 0.05
concentration: 2mM
  NP40-soluble protein abundance: 1.01 ± 0.11
concentration: 4mM
  NP40-soluble protein abundance: 0.987 ± 0.04
concentration: 6mM
  NP40-soluble protein abundance: 0.958 ± 0.08
concentration: 8mM
  NP40-soluble protein abundance: 0.926 ± 0.021
concentration: 10mM
  NP40-soluble protein abundance: 0.9129 ± 0.0074
